D1 PAM – Potentiators of Human D1 Dopamine Receptor: qHTS; D(1A) dopamine receptor (Homo sapiens), P21728; HEK293 TREx D1 cells, calcium flux, dopamine EC20 potentiation; potentiation, % at 10 µM; 360,000 tested, 0.036% active; AID 504651, 2011; in the data active = potentiation above about 30%
TRHR enhancer – qHTS for Small Molecule Agonists and Allosteric Enhancers of Human TRH Receptor: Primary Screen for Enhancers; 360,000 tested, 0.66% active; TRHR cells, fluo-8 calcium fluorescence, EC20 TRH enhancement; AID 493056, 2011; Thyrotropin-releasing hormone receptor (Homo sapiens), P34981; enhancement, % at 2 µM; in the data active = enhancement above about 30%
Target sequence (P34981 whole entry, looked up): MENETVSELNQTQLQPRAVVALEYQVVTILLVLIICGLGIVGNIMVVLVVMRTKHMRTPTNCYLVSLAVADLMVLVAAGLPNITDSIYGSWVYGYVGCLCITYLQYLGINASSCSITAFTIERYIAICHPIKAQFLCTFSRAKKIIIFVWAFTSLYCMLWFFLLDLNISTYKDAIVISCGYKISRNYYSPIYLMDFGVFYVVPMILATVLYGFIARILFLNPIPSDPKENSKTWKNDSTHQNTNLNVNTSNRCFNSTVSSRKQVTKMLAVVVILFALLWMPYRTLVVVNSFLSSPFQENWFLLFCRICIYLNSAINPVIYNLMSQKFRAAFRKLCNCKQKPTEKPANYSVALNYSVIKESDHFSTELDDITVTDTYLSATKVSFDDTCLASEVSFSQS
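TRHR-expressing cells loaded with fluo-8 calcium dye were read kinetically (ex 480/em 530) during compound addition, then stimulated with an EC20 of TRH (10 nM final). Enhancement of the Gq-mediated intracellular calcium response was scored.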
D1 antagonist – Antagonist of Human D 1 Dopamine Receptor: qHTS | HEK293 TREx D1 cells, calcium flux, dopamine EC80; hits give low values | 360,000 tested, 3.2% active | activity change, negative = inhibition, % at 10 µM; in the data active = activity change below about -30%
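Cells carrying a force-coupled, tetracycline-inducible human D1 receptor report calcium flux. Each well gets a 10 s baseline, compound with 180 s monitoring, then an EC80 dopamine stimulus with a second 180 s kinetic read.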
D1 ag – Allosteric Agonists of the Human D1 Dopamine Receptor: qHTS. AID 504660, 2011. D(1A) dopamine receptor (Homo sapiens), P21728. activation, % at 2 µM. HEK293 T-REx D1 cells, calcium flux, agonist mode. 360,000 tested, 1% active
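Agonism was scored from calcium flux recorded over 180 s (1 read/s) after pintool compound addition, following a 10-cycle baseline. Cells were inducible force-coupled HEK293 TREx D1, plated overnight at 30 C and loaded with no-wash calcium dye.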
TRHR ag – qHTS for Small Molecule Agonists and Allosteric Enhancers of Human TRH Receptor: Primary Screen for Agonists | Thyrotropin-releasing hormone receptor (Homo sapiens), P34981 | TRHR cells, calcium flux fluo-8, FDSS agonist mode | activation, % at 2 µM | 360,000 tested, 0.18% active | AID 493084, 2011
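Fluo-8-loaded TRHR cells; 10 s baseline, compound added, kinetic Ca2+ fluorescence read 1/s, agonist mode.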
Numbers stand for hits; ! = not active in a repeat. Hits are enriched below; roughly 4.7% of the tested compounds scored in any of these assays. Cut-off read from the data, not from the text of the source, unless noted: active = activation above about 30%; inactive = the rest.

`Cc1ccc(CNC(=O)CN(c2ccc(C(C)C)cc2)S(=O)(=O)c2c(C)n[nH]c2C)cc1` gave D1 PAM inactive, TRHR enhancer inactive, D1 antagonist inactive, D1 ag inactive and TRHR ag inactive.
Screening Nc1ccc(NC(=O)NC2CCCCC2)cc1[N+](=O)[O-] returned D1 PAM inactive, TRHR enhancer inactive, D1 antagonist -77.3, D1 ag inactive and TRHR ag inactive.
For CCOC(=O)C1=C(C)OC(N)=C(C(=O)OCC)C1c1cccnc1 (centres undefined) the results were D1 PAM inactive, TRHR enhancer inactive, D1 antagonist -33.4, D1 ag inactive and TRHR ag inactive.
`O=c1c2cccnc2n(Cc2ccccc2F)c(=O)n1Cc1ccc(F)cc1` gave D1 PAM inactive, TRHR enhancer inactive, D1 antagonist inactive, D1 ag inactive and TRHR ag inactive.
COCCNC(=O)c1cccc(OC2CCN(Cc3ccc(C(C)C)cc3)CC2)c1 was read as D1 PAM inactive, TRHR enhancer inactive, D1 antagonist inactive, D1 ag inactive and TRHR ag inactive.
`CCc1ccc(-c2nc(CSCC(=O)NCc3ccc(C)cc3)c(C)o2)cc1` gave D1 PAM inactive, TRHR enhancer inactive, D1 antagonist inactive, D1 ag inactive and TRHR ag inactive.
`Cc1cc(=O)[nH]c2nnc(SCc3cccc(F)c3)n12` gave D1 PAM inactive, TRHR enhancer inactive, D1 ag inactive and TRHR ag inactive.
Screening COc1cccc(C(=O)Nc2ccccc2OCc2cc(=O)n3ccccc3n2)c1 returned D1 PAM inactive, TRHR enhancer inactive, D1 antagonist -34, D1 ag inactive and TRHR ag inactive.
Screening COc1ccc(Nc2ccc3c(c2)=NC2(CCCCC2)[N+]=3[O-])cc1 returned D1 PAM inactive, TRHR enhancer inactive, D1 antagonist inactive, D1 ag inactive and TRHR ag inactive.
`CCOc1ccccc1NC(=O)CN(c1cc(C)cc(C)c1)S(=O)(=O)c1c(C)noc1C` gave D1 PAM inactive, TRHR enhancer inactive, D1 antagonist -40, D1 ag inactive and TRHR ag inactive.
For Cc1cccc(C(=O)N/N=C/c2ccncc2)c1 the results were D1 PAM inactive, TRHR enhancer inactive, D1 antagonist -37, D1 ag inactive and TRHR ag inactive.
`CC(NC(=O)c1ccc(Cl)cc1Cl)C(c1ccccc1)N1CCOCC1` (centres undefined) gave D1 PAM inactive, TRHR enhancer inactive, D1 antagonist inactive, D1 ag inactive and TRHR ag inactive.
For COCCNC(=O)c1ccc(CSc2nc3ccccc3s2)cc1 the results were D1 PAM inactive, TRHR enhancer inactive, D1 antagonist -33.8, D1 ag inactive and TRHR ag inactive.
`Cc1ccc(NC(=O)CN2C(=O)C(c3ccc(C(C)(C)C)cc3)=NC2(C)C)cc1` gave D1 PAM inactive, TRHR enhancer inactive, D1 antagonist inactive, D1 ag inactive and TRHR ag inactive.
For CCOc1ccc(C(=O)NC2CC3CCCC(C2)N3Cc2ccccc2)cc1 (centres undefined) the results were D1 PAM inactive, TRHR enhancer inactive, D1 antagonist inactive, D1 ag inactive and TRHR ag inactive.
O=C(C1CCN(S(=O)(=O)c2cccc3cccnc23)CC1)N1CC=C(c2ccccc2)CC1 was read as D1 PAM inactive, TRHR enhancer inactive, D1 antagonist -44, D1 ag inactive and TRHR ag inactive.
`COc1ccc(S(=O)(=O)N(C)c2ccc(C(=O)Nc3cccnc3)cc2)cc1` gave D1 PAM inactive, TRHR enhancer inactive, D1 antagonist -33, D1 ag inactive and TRHR ag inactive.
For CCN1/C(=C/C=C/c2oc3ccc(-c4ccccc4)cc3[n+]2CC)Oc2ccc(-c3ccccc3)cc21 the results were D1 PAM inactive, TRHR enhancer inactive, D1 antagonist -84, D1 ag 547 and TRHR ag 317.
Screening CN1CCN(C2(CNC(=O)c3ccc([N+](=O)[O-])cc3)CCCCC2)CC1 returned D1 PAM inactive, TRHR enhancer inactive, D1 antagonist inactive, D1 ag inactive and TRHR ag inactive.
Screening CN(C)CCCN(C(=O)COc1ccccc1)c1nc2c(F)cccc2s1 returned D1 PAM inactive, TRHR enhancer 32, D1 antagonist inactive, D1 ag inactive and TRHR ag inactive.
`CS(=O)(=O)c1ccc(Cl)c(NC(=O)COC(=O)CNC(=O)c2ccccc2)c1` gave D1 PAM inactive, TRHR enhancer inactive, D1 antagonist inactive, D1 ag inactive and TRHR ag inactive.
COc1cc(NC(=O)Cn2nc3c(cc2=O)CC(C)CC3)cc(OC)c1OC (centres undefined) was read as D1 PAM inactive, TRHR enhancer inactive, D1 antagonist inactive, D1 ag inactive and TRHR ag inactive.
CCCCCn1c(=N)n(CC(O)COc2cccc(C)c2)c2ccccc21 (centres undefined) was read as D1 PAM inactive, TRHR enhancer inactive, D1 antagonist inactive, D1 ag 59 and TRHR ag inactive.
Screening COc1ccc(Cn2ccc3nc(C)c(C(=O)Nc4ccc(OC)cc4)cc3c2=O)cc1 returned D1 PAM inactive, TRHR enhancer inactive, D1 antagonist inactive, D1 ag inactive and TRHR ag inactive.
Cc1ccc(/C=N/NC(=O)C(=O)N/N=C/c2ccc(C)o2)o1 was read as D1 PAM inactive, TRHR enhancer inactive, D1 antagonist -31, D1 ag inactive and TRHR ag inactive.
For Cc1ccc(NC(=O)c2c(C)oc3ncn(CC(C)C)c(=O)c23)nc1 the results were D1 PAM inactive, TRHR enhancer 31.0, D1 antagonist inactive, D1 ag inactive and TRHR ag inactive.
For O=C(O)c1ccc(Cl)c(NC(=O)C2CCCN2S(=O)(=O)c2cccc3nsnc23)c1 (centres undefined) the results were D1 PAM inactive, TRHR enhancer inactive, D1 antagonist -40, D1 ag inactive and TRHR ag inactive.
Screening CCCCOc1ccc(/C=C/C(=O)Nc2ccc([N+](=O)[O-])cc2C)cc1 returned D1 PAM inactive, TRHR enhancer inactive, D1 antagonist inactive, D1 ag inactive and TRHR ag inactive.
For Cc1ccc(NC(=O)COC(=O)c2ccc3c(c2)OCCO3)cc1S(=O)(=O)N1CCOCC1 the results were D1 PAM inactive, TRHR enhancer inactive, D1 antagonist inactive, D1 ag inactive and TRHR ag inactive.
`CCOC(=O)c1c(C)oc2nc(C)nc(NCc3ccc(OC)cc3)c12` gave D1 PAM inactive, TRHR enhancer inactive, D1 antagonist inactive, D1 ag inactive and TRHR ag inactive.
